# Shown are actives, neighbours in structure and some others; about 2.7% of the full set was active somewhere.
# proKLK7 act: proKLK7 (human) activation, primary screen | AID 652039 | activation, % at 7 µM | purified proKLK7, EDANS-DABCYL substrate fluorescence; 100% is mature enzyme control, 0% vehicle | P49862 | 0.9% of 370,000 active;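 active means activation above the mean of all tested compounds plus 3 SD, computed per campaign excluding outliers beyond control limits, cut at about 13% in these data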
# Target sequence (P49862 whole entry, looked up): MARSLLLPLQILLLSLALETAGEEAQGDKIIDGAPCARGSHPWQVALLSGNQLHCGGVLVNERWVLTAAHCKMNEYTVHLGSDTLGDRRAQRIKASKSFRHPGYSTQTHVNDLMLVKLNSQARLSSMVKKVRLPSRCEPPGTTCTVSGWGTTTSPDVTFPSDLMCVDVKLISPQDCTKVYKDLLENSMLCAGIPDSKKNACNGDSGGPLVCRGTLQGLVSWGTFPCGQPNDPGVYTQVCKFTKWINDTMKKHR
# Neddyl block: cullin neddylation inhibition; TR-FRET cullin neddylation, biochemical; calls only at 25 µM; 0.58% of 360,000 active; AID 651699; in the data active means inhibition above about 36%
# FAS TE block: inhibitors of human fatty acid synthase thioesterase domain; P49327; recombinant FAS-TE, OMFH fluorogenic substrate, fluorescence endpoint; inhibition, % at 15 µM; 0.67% of 360,000 active; AID 602261;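 active means compounds whose normalised, plate-corrected inhibition of enzyme fluorescence in the single-dose primary screen is 50% or more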;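 further: 0% = DMSO with enzyme and 100% = substrate without enzyme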
# PfG6PD inh: PfG6PD (Plasmodium falciparum) enzyme inhibition; PfGluPho enzyme, NADPH resazurin-diaphorase fluorescence; 0.78% of 350,000 active; inhibition, % at 20 µM;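 active means inhibition reaching at least a set limit at 20 µM in the primary screen, cut at about 59% in these data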;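 further: 0% = DMSO wells with substrate and 100% = DMSO wells lacking glucose-6-phosphate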
# FAS-TE inh conf: FAS thioesterase (human) inhibition, confirmation. shares compounds with FAS TE block. recombinant FAS-TE, OMFH fluorogenic substrate, fluorescence. inhibition, % at 15 µM. 45% of 2,300 active. AID 624325;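 active means compounds inhibiting the enzyme by at least 50% at 15 µM in any one of the replicates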;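 further: 0% = enzyme with DMSO only and 100% = wells lacking enzyme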
# An asterisk follows results filed as active; i = inactive; / = not tested or not shown.
SMILES,proKLK7 act,Neddyl block,FAS TE block,PfG6PD inh,FAS-TE inh conf
O=S1(=O)c2c(NCc3ccco3)cccc2Oc2ccccc2CN1Cc1cn(Cc2cccc(F)c2)nn1,-0.7,/,/,/,/
CC(=O)[C@@H]1[C@@H]2C(=O)N(c3ccc(F)c(Cl)c3)C(=O)[C@@H]2C2c3ccccc3C=CN21 (stereo not given in full),-2.7,/,/,/,/
Cc1ccc(/C=C/c2ccc(=O)n(Cc3ccc(F)cc3)n2)cc1,-7.4,/,50.4*,21.3,39.5*
COc1ccc(N(CC(=O)N/N=C/c2ccc(OC3CSC3)cc2)S(=O)(=O)c2ccccc2)cc1,-0.5,i,50.2*,-2.4,6.0
O=[N+]([O-])c1c(Nc2ccccn2)cc(Cl)c2nonc12,-4.2,i,62.2*,56.1,30.7
COc1ccc(-c2nn(-c3ccccc3)cc2C=O)cc1[N+](=O)[O-],-0.1,i,6.3,-2.5,/
CC(C)Oc1ccc(C2CC(=O)N(Nc3ccc([N+](=O)[O-])cc3[N+](=O)[O-])C2=O)cc1 (stereo not given),-0.1,i,90.3*,-11.1,92.0*
COc1ccc([N+](=O)[O-])cc1NC(=O)C(C)NNC(=O)c1cccc([N+](=O)[O-])c1 (stereo not given),0.0,i,56.2*,1.0,52.6*
CC1CCc2nc(NC(=O)CN3CCN(c4ccc(F)cc4)CC3)sc2C1 (stereo not given),0.3,i,85.1*,10.2,78.5*
O=C(NCc1ccco1)c1cc([N+](=O)[O-])ccc1N1CCCCC1,0.1,i,14.2,12.9,/
O=C(COC(=O)c1cc(S(=O)(=O)N2CCOCC2)ccc1Cl)Nc1ccc(Cl)cn1,0.1,i,3.1,17.6,/
COCCCNC(=O)C[C@H]1C[C@@]2(C(=O)OC)C(=C[C@H](COCc3ccccc3)O[C@@H]2C)N(Cc2ccc(Cl)cc2Cl)C1=O,0.2,/,/,/,/
CCNc1ccc(S(=O)(=O)N(C)C)cc1NCC(=O)Nc1ccc(F)c(Cl)c1,0.1,i,58.5*,20.9,38.7*
COc1ccc([C@H]2OC(=O)C[C@@H]2C(=O)N2CCN(c3ccccc3Cl)CC2)cc1OC,-0.6,/,/,/,/
Cc1ccc([N+](=O)[O-])cc1NC(=O)c1ccc(C(C)(C)C)cc1,-0.4,i,68.2*,56.3,72.1*
C[C@@H]1CC=C[C@H]2[C@H]1C(=O)N(Cc1ccccc1)[C@H]2c1ccc(-c2ccc(F)cc2)cc1F,0.5,i,28.4,15.8,/
O=C(COC(=O)c1cc([N+](=O)[O-])ccc1N1CCOCC1)Nc1ccc(Cl)cn1,0.7,i,71.0*,15.6,58.7*
Cc1ccc(C)c(CN2C(=O)c3ccccc3S(=O)c3ccc(C(=O)N4CCN(c5ccccn5)CC4)cc32)c1 (stereo not given),-0.2,i,72.0*,28.6,38.1
O=C1OCCN1C(=O)[C@H]1[C@H](c2ccc([N+](=O)[O-])cc2)C(c2ccccc2)=NN1c1ccc(Br)cc1,-0.7,i,90.0*,17.9,11.7
c1ccc2cc(Cn3ccc4ccc(-c5ccc6ccn(Cc7ccc8ccccc8c7)c6c5)cc43)ccc2c1,-2.4,/,/,/,/
CC(C)Oc1cccc(C(=O)Nc2nnc([C@H]3C[C@H](O)[C@@H](CO)O3)s2)c1,0.2,i,-9.5,/,/
CC(=O)Nc1ccc(NC2=Nc3ccccc3N3C2=Nc2c(c(C)nn2-c2ccccc2)C3c2ccccc2)cc1 (stereo not given),-0.1,i,46.0,11.7,/
COc1cc(CNc2nc(C)c([N+](=O)[O-])c(C)c2C#N)cc(OC)c1OC,0.0,i,54.9*,5.8,58.8*
CS(=O)(=O)c1ncc(Cl)c(C(=O)Nc2ccc3ccccc3c2)n1,-0.2,i,57.1*,58.2,33.4
COc1ccc(CN2CC(=O)N3[C@H]4c5ccc(OC)cc5OC[C@@H]4[C@H](c4ccccc4)[C@]3(C)C2=O)cc1,-0.4,i,65.6*,8.6,18.3
SMILES,proKLK7 act,Neddyl block,FAS TE block,PfG6PD inh,FAS-TE inh conf
Cc1cccc(C2=NN(c3ccccc3)[C@@H](C(=O)N3CCOC3=O)[C@@H]2c2ccc([N+](=O)[O-])cc2)c1,0.0,i,91.5*,15.6,17.5
O=C1OCCN1C(=O)[C@H]1[C@H](c2ccc(Cl)cc2)C(c2cccc(Cl)c2)=NN1c1ccccc1,/,/,94.1*,20.4,7.4
COc1cccc(CNC(=O)CCCN2C(=O)COc3ccc(C)cc32)c1OC,-0.3,/,/,/,/
COc1cc(NC(=O)c2ccco2)c(OC)cc1NC(=O)CCC(=O)Nc1cc(C)cc(C)c1,-20.5,/,-10.9,8.9,/
Cc1cc2oc(=O)cc(CN3CCOCC3)c2cc1C(C)C,-0.8,i,6.2,-18.4,/
COc1cccc(NC(C)C(=O)Nc2cc([N+](=O)[O-])ccc2Cl)c1 (stereo not given),-0.2,i,55.7*,-6.5,58.3*
Cc1c(NS(=O)(=O)c2cc3c(cc2Br)CCN3C(=O)C2CC2)c(=O)n(-c2ccccc2)n1C,-1.3,/,/,/,/
COc1cc(C(O)c2nc(-c3cccc(C(C)C)c3)cs2)ccc1F (stereo not given),0.1,i,18.7,/,/
O=C(c1cc(-c2cccs2)nc2ccccc12)N1CCN(c2ccccc2)CC1,-3.6,i,50.5*,6.8,21.5
N#Cc1ccc(Oc2nc(C#N)cc(-c3ccccc3)n2)cc1,0.1,i,44.0,8.5,/
COc1cc(OC)c(N(C)S(=O)(=O)c2cccc(C(=O)Nc3nccs3)c2)cc1Cl,-1.1,i,66.0*,7.9,14.3
CC1CCCC(NC(=O)CCCCCn2c(=S)[nH]c3ccsc3c2=O)C1C (stereo not given),0.8,i,2.2,14.4,/
CCC(NC(=O)c1ccc2c(c1)c(C)c(C)n2Cc1ccc(-c2ccccc2C#N)cc1)c1ccccc1 (stereo not given),-2.4,/,/,/,/
O=C(CCS(=O)(=O)c1ccccc1)Nc1ccc(F)cc1F,0.1,/,/,/,/
CCCCN1C(=O)N2Cc3ccccc3C2CS1(=O)=O (stereo not given),0.1,/,/,/,/
COc1ccc2c(c1)OC[C@H]1[C@H]2N2C(=O)c3cc(Br)ccc3NC(=O)[C@@]2(C)[C@H]1c1ccccc1,/,i,85.7*,-14.0,-4.5
Cc1ccc(-c2[nH]ncc2/C=N/n2c(COc3ccccc3)nc3ccccc3c2=O)cc1,0.7,i,-9.9,-5.2,/
COC(=O)c1ccccc1NC(=O)COC(=O)c1ccc(C)c(NC(=O)c2ccco2)c1,0.6,i,70.9*,7.8,16.9
COc1ccc(-c2nnc(SCC(=O)Nc3ncc(C(F)(F)F)cc3Cl)n2CC(C)C)cc1,0.4,i,79.2*,13.1,80.7*
CCOC(=O)Cn1cc(CN2C(C(=O)OC)CN(Cc3ccc(F)cc3)CCS2(=O)=O)nn1 (stereo not given),0.2,/,/,/,/
